Experimental data taken from PubChem BioAssay (NCATS).
Calls of active or inactive are those of the source. How the calls were made is not given here.

Assay: qHTS assay for small molecule activators of the human pregnane X receptor (PXR) signaling pathway (AID 720659)
Settings: DPX-2 HepG2 CYP3A4-luciferase, 24 h; series mostly up to 92.3 µM
With `O=c1n(CC2CO2)c(=O)n(CC2CO2)c(=O)n1CC1CO1` (stereo not drawn) the outcome was “inactive”. With `Cc1ccc(S(=O)(=O)O)cc1C` the outcome was “inactive”. For `OCl`, the outcome was “inactive”. With `ClC(Cl)Cl` the outcome was “inactive”. For `CC(C)O`, the outcome was “inactive”. With `OCc1ccccc1` the outcome was “inactive”. For `CO/N=C(/C(=O)N[C@@H]1C(=O)N2C(C(=O)O)=C(COC(N)=O)CS[C@H]12)c1ccco1`, the outcome was “inactive”. For `CO[C@@H]1[C@H](OC(=O)/C=C/C=C/C=C/C=C/C(=O)O)CC[C@]2(CO2)[C@H]1[C@@]1(C)O[C@@H]1CC=C(C)C`, the outcome was “inactive”. In the case of `O=P(O)(O)O`, the outcome is reported as “inactive”. With `NCCN` the outcome was “inactive”. With `NC(N)=O` the outcome was “inactive”. With `N[C@@H](Cc1cc(I)c(Oc2ccc(O)c(I)c2)c(I)c1)C(=O)O` the outcome was “inactive”. With `CCCCC(CC)COS(=O)(=O)O` (stereo not drawn) the outcome was “inactive”. In the case of `CC1=CC(=O)NS(=O)(=O)O1`, the outcome is reported as “inactive”. For `C[C@H](CCC(=O)O)[C@H]1CC[C@H]2[C@@H]3[C@H](O)C[C@@H]4C[C@H](O)CC[C@]4(C)[C@H]3C[C@H](O)[C@]12C`, the outcome was “inactive”. In the case of `C[Si](C)(C)O[Si](C)(C)C`, the outcome is reported as “inactive”. For `CC(C)[C@@H]1CC[C@@H](C)C[C@H]1O`, the outcome was “inactive”. With `Cc1ncc[nH]1` the outcome was “inactive”. With `Nc1nccs1` the outcome was “inactive”. With `CN(CCO)CC(O)Cn1cnc2c1c(=O)n(C)c(=O)n2C` (stereo not drawn) (tested in a mixture with another compound) the outcome was “inactive”. With `CC/C=C\C/C=C\C/C=C\CCCCCCCC(=O)O` the outcome was “inactive”. With `OCC(O)CO` the outcome was “inactive”. For `CC(C)CCC[C@@H](C)[C@H]1CC[C@H]2[C@@H]3CC=C4C[C@@H](O)CC[C@]4(C)[C@H]3CC[C@]12C`, the outcome was “inactive”.
